Test results taken from publication PMC7862700, “An all-to-all approach to the identification of sequence-specific readers for epigenetic DNA modifications on cytosine”.

How the values were obtained:
Assay in all cases: DAPPL (digital affinity profiling via proximity ligation, sequencing); 10 mM Tris-HCl pH 7.5, 50 mM NaCl, 1 mM DTT, 4% glycerol, room temperature, 30 min; GST-TFs on glutathione beads, 16-mer random dsDNA library, 0.1% formaldehyde crosslink after washing; high values mean tight binding
Conditions in all cases: protein: recombinant; tags: N-terminal GST; dsDNA, one strand shown
[1] = molecular target: T1, FLI1 (Homo sapiens, UniProt Q01543 1-452)
T1 sequence: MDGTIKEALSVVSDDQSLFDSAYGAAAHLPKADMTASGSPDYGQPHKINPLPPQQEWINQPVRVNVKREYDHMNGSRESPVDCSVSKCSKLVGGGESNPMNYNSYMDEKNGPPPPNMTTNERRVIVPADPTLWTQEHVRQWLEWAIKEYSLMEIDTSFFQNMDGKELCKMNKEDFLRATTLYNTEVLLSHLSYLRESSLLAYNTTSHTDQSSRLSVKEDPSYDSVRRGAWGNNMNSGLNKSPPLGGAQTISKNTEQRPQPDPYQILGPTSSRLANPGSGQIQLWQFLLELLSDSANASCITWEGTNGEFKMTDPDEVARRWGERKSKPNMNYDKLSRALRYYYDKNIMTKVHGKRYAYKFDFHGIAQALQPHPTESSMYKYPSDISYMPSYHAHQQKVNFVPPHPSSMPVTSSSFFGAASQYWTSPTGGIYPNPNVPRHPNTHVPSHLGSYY
Method in brief: (§1)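 Pools were built from human transcription factors expressed in yeast as GST fusions, captured on glutathione beads and DNA-barcoded, along with a tag-only sample. Incubation with 200 nmole of a 16-mer random double-stranded DNA library lasted 30 min at room temperature in Tris/NaCl/DTT/glycerol buffer, and was followed by washing, 0.1% formaldehyde crosslinking, proximity ligation, PCR amplification and Illumina NextSeq500 sequencing. Binding signal is the quotient of each hexamer's read frequency for a factor and its frequency for the tag-only sample.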

[2] = molecular target: T2, GABPA (Homo sapiens, UniProt Q06546 1-454)
T2 sequence: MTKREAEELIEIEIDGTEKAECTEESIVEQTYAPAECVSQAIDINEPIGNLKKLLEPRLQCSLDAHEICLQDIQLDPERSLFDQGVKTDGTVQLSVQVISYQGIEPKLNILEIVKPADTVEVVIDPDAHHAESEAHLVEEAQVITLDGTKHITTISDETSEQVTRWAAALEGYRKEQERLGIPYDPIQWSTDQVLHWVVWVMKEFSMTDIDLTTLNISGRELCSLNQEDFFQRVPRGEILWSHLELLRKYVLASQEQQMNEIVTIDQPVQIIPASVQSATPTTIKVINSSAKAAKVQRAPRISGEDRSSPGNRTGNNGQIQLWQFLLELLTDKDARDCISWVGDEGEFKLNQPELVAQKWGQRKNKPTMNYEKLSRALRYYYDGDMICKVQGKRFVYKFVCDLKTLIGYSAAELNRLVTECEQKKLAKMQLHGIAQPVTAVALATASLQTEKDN
Method in brief: as §1

[3] = molecular target: T3, ERG (Homo sapiens, UniProt P11308 1-479)
T3 sequence: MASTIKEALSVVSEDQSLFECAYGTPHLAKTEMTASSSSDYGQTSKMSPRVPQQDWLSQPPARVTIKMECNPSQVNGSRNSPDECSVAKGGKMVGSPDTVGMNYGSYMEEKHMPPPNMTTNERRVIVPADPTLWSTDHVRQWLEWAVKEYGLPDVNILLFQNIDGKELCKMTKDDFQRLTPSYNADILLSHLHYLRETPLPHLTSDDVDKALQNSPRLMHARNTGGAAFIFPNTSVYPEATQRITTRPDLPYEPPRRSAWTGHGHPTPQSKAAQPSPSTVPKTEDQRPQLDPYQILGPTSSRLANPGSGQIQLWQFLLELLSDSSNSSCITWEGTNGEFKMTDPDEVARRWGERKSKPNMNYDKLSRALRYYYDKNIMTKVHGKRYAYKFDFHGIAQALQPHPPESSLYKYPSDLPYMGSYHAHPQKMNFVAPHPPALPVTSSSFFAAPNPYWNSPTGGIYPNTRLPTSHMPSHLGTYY
Method in brief: as §1

[4] = molecular target: T4, EHF (Homo sapiens, UniProt Q9NZC4 1-300)
T4 sequence: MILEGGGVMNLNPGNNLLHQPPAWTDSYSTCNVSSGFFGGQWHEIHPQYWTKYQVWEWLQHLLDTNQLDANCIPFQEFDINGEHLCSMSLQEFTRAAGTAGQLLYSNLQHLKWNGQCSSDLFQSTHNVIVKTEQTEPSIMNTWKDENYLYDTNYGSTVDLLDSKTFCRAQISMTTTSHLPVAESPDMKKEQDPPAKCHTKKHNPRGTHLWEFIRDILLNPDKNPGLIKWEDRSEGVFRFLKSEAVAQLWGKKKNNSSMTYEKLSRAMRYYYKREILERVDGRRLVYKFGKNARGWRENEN
Method in brief: as §1

[5] = molecular target: SPIB (Homo sapiens, UniProt Q01892 1-262)
Sequence of SPIB (Q01892 whole entry): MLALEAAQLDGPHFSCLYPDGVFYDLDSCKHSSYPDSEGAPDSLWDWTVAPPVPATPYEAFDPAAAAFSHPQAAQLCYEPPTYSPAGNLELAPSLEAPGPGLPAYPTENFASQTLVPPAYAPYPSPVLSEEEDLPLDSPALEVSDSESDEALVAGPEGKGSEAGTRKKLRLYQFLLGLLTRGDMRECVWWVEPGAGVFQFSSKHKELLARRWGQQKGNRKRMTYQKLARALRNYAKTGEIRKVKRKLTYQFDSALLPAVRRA
Method in brief: as §1

[6] = molecular target: ETV5 (Homo sapiens, UniProt P41161 1-510)
Sequence of ETV5 (P41161 whole entry): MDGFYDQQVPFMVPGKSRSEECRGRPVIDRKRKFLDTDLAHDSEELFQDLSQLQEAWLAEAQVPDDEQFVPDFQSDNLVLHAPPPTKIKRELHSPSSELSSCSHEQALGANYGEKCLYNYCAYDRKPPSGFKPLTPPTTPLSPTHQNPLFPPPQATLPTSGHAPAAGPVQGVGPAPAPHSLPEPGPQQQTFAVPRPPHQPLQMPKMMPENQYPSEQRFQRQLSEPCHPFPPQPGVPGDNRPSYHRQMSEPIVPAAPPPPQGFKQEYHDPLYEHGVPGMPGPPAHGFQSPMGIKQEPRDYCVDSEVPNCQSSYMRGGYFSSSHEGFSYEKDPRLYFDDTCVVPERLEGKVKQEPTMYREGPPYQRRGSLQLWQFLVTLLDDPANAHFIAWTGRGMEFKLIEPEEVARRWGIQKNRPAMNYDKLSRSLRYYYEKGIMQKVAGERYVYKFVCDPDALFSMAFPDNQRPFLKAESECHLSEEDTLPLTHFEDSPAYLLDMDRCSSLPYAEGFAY
Method in brief: as §1

[7] = molecular target: ELF4 (Homo sapiens, UniProt Q99607 1-663)
Sequence of ELF4 (Q99607 whole entry): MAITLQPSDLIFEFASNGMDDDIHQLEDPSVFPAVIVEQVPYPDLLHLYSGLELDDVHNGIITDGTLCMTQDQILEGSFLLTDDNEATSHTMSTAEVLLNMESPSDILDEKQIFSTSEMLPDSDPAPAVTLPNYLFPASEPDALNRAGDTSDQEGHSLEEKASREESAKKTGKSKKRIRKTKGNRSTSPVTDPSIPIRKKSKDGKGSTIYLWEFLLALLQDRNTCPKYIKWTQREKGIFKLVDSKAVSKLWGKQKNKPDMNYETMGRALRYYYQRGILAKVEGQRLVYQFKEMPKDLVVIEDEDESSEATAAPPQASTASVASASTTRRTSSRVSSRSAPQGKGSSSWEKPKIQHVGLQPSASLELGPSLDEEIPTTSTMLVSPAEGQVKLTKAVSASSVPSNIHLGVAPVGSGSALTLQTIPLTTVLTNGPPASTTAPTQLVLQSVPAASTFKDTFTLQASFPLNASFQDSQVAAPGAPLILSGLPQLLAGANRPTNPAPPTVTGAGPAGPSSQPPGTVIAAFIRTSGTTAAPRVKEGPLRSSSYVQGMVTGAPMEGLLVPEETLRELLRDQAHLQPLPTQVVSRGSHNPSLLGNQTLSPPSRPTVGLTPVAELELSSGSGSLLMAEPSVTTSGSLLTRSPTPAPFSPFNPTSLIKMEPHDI
Method in brief: as §1

[8] = molecular target: T5, ETV2 (Homo sapiens, UniProt O00321 1-342)
T5 sequence: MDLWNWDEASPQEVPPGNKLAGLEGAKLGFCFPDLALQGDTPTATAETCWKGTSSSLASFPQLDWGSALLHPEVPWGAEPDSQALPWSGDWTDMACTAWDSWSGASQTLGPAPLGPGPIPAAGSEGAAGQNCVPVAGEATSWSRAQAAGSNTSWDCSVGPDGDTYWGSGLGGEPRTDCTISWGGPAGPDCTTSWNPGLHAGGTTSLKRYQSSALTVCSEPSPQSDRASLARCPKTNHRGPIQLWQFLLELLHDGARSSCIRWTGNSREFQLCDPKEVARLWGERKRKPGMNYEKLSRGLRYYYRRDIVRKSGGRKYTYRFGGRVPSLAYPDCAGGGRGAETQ
Method in brief: as §1

[9] = molecular target: T6, ETV3 (Homo sapiens, UniProt P41162-2 1-143)
T6 sequence: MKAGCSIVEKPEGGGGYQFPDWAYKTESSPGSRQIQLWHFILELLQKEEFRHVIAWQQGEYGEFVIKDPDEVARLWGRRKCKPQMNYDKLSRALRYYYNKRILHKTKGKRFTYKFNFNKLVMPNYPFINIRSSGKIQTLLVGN
Method in brief: as §1

[10] = molecular target: T7, ELK1 (Homo sapiens, UniProt P19419 1-428)
T7 sequence: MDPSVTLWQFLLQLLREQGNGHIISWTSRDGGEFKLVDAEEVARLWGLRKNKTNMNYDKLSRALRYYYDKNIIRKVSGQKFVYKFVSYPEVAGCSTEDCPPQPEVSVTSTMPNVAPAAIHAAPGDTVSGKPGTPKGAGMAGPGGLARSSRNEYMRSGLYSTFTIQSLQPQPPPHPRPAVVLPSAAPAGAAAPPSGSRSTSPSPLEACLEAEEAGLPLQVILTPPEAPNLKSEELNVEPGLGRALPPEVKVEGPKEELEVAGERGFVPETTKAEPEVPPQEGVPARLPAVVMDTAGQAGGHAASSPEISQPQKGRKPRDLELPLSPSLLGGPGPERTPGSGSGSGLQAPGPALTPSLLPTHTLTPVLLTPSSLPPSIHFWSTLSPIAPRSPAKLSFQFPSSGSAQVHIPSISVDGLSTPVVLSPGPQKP
Method in brief: as §1

[11] = molecular target: ELF1 (Homo sapiens, UniProt P32519 1-619)
Sequence of ELF1 (P32519 whole entry): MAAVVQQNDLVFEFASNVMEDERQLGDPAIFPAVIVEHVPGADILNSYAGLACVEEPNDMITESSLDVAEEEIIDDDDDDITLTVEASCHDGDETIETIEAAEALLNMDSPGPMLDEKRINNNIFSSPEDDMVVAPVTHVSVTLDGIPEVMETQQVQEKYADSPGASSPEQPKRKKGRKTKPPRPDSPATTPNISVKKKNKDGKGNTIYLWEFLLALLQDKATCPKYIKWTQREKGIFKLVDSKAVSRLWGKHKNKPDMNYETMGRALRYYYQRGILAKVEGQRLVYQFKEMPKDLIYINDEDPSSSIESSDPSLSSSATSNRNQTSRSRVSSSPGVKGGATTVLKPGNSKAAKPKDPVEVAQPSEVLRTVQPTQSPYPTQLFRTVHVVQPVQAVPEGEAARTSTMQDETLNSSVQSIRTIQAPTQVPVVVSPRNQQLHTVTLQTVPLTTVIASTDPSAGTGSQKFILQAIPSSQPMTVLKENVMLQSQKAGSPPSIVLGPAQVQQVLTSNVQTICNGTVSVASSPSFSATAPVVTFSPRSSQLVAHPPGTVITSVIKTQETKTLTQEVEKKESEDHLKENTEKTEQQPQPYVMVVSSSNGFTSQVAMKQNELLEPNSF
Method in brief: as §1

[12] = molecular target: T8, ELK3 (Homo sapiens, UniProt P41970 1-407)
T8 sequence: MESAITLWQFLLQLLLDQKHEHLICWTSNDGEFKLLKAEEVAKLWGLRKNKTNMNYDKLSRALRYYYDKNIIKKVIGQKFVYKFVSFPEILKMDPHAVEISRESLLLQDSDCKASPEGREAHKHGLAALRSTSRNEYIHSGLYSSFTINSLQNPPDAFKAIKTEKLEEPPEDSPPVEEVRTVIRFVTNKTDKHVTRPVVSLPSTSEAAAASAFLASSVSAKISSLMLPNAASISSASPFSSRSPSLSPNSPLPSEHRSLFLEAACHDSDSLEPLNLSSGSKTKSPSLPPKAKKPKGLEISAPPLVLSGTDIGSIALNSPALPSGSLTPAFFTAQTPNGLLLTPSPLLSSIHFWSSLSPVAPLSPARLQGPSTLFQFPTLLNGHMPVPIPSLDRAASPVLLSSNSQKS
Method in brief: as §1

[13] = molecular target: ETV1 (Homo sapiens, UniProt P50549 1-477)
Sequence of ETV1 (P50549 whole entry): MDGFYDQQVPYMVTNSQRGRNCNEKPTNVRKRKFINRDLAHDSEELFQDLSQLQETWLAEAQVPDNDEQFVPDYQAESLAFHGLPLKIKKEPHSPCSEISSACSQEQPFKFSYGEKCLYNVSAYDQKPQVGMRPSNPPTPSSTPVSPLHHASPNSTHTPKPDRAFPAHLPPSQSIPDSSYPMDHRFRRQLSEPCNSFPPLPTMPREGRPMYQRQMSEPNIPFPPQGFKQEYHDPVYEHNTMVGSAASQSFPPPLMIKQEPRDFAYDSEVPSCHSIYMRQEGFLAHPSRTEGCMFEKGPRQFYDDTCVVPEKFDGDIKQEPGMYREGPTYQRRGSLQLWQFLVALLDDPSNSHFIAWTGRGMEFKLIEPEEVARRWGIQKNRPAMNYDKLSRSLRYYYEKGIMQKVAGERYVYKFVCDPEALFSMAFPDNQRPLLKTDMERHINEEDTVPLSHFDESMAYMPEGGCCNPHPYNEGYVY
Method in brief: as §1

[14] = molecular target: T9, ERF (Homo sapiens, UniProt P50548 1-548)
T9 sequence: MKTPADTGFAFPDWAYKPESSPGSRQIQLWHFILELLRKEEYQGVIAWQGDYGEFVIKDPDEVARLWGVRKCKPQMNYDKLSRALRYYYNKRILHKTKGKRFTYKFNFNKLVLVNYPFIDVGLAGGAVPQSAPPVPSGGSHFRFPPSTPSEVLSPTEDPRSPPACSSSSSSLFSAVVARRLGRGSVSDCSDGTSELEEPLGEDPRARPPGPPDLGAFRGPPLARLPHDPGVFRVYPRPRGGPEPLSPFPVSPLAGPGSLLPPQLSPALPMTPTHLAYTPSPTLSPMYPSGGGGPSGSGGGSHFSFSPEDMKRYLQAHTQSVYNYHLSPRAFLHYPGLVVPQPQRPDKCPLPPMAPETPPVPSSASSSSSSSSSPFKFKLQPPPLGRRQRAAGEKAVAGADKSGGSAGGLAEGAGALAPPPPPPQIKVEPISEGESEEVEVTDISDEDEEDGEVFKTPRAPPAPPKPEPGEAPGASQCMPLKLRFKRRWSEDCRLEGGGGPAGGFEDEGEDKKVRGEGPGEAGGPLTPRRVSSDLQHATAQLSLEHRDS
Method in brief: as §1

[15] = molecular target: T10, ETS2 (Homo sapiens, UniProt P15036 1-469)
T10 sequence: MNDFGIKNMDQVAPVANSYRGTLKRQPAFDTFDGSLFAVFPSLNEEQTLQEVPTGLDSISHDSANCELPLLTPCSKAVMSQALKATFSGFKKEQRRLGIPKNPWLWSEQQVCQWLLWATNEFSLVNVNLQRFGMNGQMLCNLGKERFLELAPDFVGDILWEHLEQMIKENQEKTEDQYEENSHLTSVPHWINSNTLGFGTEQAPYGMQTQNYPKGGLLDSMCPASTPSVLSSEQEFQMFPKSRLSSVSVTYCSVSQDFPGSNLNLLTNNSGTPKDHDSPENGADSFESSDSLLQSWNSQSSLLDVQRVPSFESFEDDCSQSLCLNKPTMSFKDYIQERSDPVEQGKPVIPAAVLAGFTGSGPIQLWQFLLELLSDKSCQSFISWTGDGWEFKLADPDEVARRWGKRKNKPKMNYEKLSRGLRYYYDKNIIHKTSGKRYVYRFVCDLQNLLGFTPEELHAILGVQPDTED
Method in brief: as §1

[16] = molecular target: T11, ETV7 (Homo sapiens, UniProt Q9Y603 1-341)
T11 sequence: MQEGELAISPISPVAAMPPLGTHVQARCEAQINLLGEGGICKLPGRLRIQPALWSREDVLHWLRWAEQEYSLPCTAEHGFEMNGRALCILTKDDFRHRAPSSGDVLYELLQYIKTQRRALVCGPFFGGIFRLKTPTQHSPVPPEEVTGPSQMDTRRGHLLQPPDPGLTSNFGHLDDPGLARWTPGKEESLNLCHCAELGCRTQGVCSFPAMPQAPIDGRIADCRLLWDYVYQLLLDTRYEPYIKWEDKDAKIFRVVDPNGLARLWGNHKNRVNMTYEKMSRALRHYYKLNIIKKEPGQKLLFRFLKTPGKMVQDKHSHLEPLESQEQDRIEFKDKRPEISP
Method in brief: as §1

Sequence	binding signal [1]	binding signal [2]	binding signal [3]	binding signal [4]	binding signal [5]	binding signal [6]	binding signal [7]	binding signal [8]	binding signal [9]	binding signal [10]	binding signal [11]	binding signal [12]	binding signal [13]	binding signal [14]	binding signal [15]	binding signal [16]
CGGATC	1.04 fold enrichment (6-mer frequency, TF over GST control)	1.04 fold enrichment (6-mer frequency, TF over GST control)	1.05 fold enrichment (6-mer frequency, TF over GST control)	1.02 fold enrichment (6-mer frequency, TF over GST control)	1.01 fold enrichment (6-mer frequency, TF over GST control)	1.03 fold enrichment (6-mer frequency, TF over GST control)	1.01 fold enrichment (6-mer frequency, TF over GST control)	1.03 fold enrichment (6-mer frequency, TF over GST control)	1.06 fold enrichment (6-mer frequency, TF over GST control)	–	–	–	–	–	–	–
TGGTGG	1.11 fold enrichment (6-mer frequency, TF over GST control)	1.12 fold enrichment (6-mer frequency, TF over GST control)	1.1 fold enrichment (6-mer frequency, TF over GST control)	–	1.05 fold enrichment (6-mer frequency, TF over GST control)	1.03 fold enrichment (6-mer frequency, TF over GST control)	–	1.03 fold enrichment (6-mer frequency, TF over GST control)	–	1.01 fold enrichment (6-mer frequency, TF over GST control)	1.03 fold enrichment (6-mer frequency, TF over GST control)	1.22 fold enrichment (6-mer frequency, TF over GST control)	1.04 fold enrichment (6-mer frequency, TF over GST control)	1.1 fold enrichment (6-mer frequency, TF over GST control)	1.08 fold enrichment (6-mer frequency, TF over GST control)	1.09 fold enrichment (6-mer frequency, TF over GST control)
